From PubChem BioAssay
Calls of active or inactive are those of the source.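 The calls were made as follows: active = normalized viability below 100% at a tested concentration; inactive = the rest.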

Assay: drug combination growth inhibition, ovarian cancer – cell-based, oncology-focused library, rucaparib conditional, profiling panel (AID 1508598)
Conditions: patient-derived ovarian cancer cells, CellTiter-Glo viability, 144 h; at 0.000305 µM; OCI-P5x cells; with rucaparib 20 µM; hits give low values; 100% = cells with rucaparib alone

Compound	viability
N#CCNC(=O)c1ccc(-c2ccnc(Nc3ccc(N4CCOCC4)cc3)n2)cc1	105% (inactive)
Nc1nc(Nc2ccc(S(N)(=O)=O)cc2)nn1C(=O)c1c(F)cccc1F	89.3% (active)
O=C(Nc1ccccc1-c1cn2c(CN3CCNCC3)csc2n1)c1cnc2ccccc2n1	123% (inactive)
COc1ccc(-c2ccc3c(N4CCOCC4)nc(N4C[C@@H](C)O[C@@H](C)C4)nc3n2)cc1CO	105% (inactive)
CC1(C)CNc2cc(NC(=O)c3cccnc3NCc3ccncc3)ccc21	128% (inactive)
COc1cc2nccc(Oc3ccc(NC(=O)Nc4cc(C)on4)c(Cl)c3)c2cc1OC	104% (inactive)
N#Cc1c(NC(=O)c2cccc3ccccc23)sc2c1CCCC2	96% (active)
COc1ccc(-c2ccc3c(N4CCOC[C@@H]4C)nc(N4CCOC[C@@H]4C)nc3n2)cc1CO	87.2% (active)
Cc1cnc(NC(=O)Nc2cc(Br)c(C)cc2OC[C@@H]2CNCCO2)cn1	65.9% (active)
COC(=O)c1ccc2c(C(=Nc3ccc(N(C)C(=O)CN4CCN(C)CC4)cc3)c3ccccc3)c(O)[nH]c2c1	103% (inactive)
Cc1ccc(F)c(NC(=O)Nc2ccc(-c3cccc4[nH]nc(N)c34)cc2)c1	85.4% (active)

Same assay, conditions: patient-derived ovarian cancer cells, CellTiter-Glo viability, 144 h; at 0.000305 µM; OCI-P5x cells; without rucaparib; hits give low values

Compound	viability
N#CCNC(=O)c1ccc(-c2ccnc(Nc3ccc(N4CCOCC4)cc3)n2)cc1	104% (inactive)
Nc1nc(Nc2ccc(S(N)(=O)=O)cc2)nn1C(=O)c1c(F)cccc1F	84.9% (active)
O=C(Nc1ccccc1-c1cn2c(CN3CCNCC3)csc2n1)c1cnc2ccccc2n1	115% (inactive)
COc1ccc(-c2ccc3c(N4CCOCC4)nc(N4C[C@@H](C)O[C@@H](C)C4)nc3n2)cc1CO	112% (inactive)
CC1(C)CNc2cc(NC(=O)c3cccnc3NCc3ccncc3)ccc21	103% (inactive)
COc1cc2nccc(Oc3ccc(NC(=O)Nc4cc(C)on4)c(Cl)c3)c2cc1OC	96.5% (active)
N#Cc1c(NC(=O)c2cccc3ccccc23)sc2c1CCCC2	102% (inactive)
COc1ccc(-c2ccc3c(N4CCOC[C@@H]4C)nc(N4CCOC[C@@H]4C)nc3n2)cc1CO	93% (active)
Cc1cnc(NC(=O)Nc2cc(Br)c(C)cc2OC[C@@H]2CNCCO2)cn1	19.8% (active)
COC(=O)c1ccc2c(C(=Nc3ccc(N(C)C(=O)CN4CCN(C)CC4)cc3)c3ccccc3)c(O)[nH]c2c1	111% (inactive)
Cc1ccc(F)c(NC(=O)Nc2ccc(-c3cccc4[nH]nc(N)c34)cc2)c1	19.5% (active)

Same assay, conditions: patient-derived ovarian cancer cells, CellTiter-Glo viability, 144 h; at 0.00122 µM; OCI-C5x cells; with rucaparib 10 µM; hits give low values; 100% = cells with rucaparib alone

Compound	viability
N#CCNC(=O)c1ccc(-c2ccnc(Nc3ccc(N4CCOCC4)cc3)n2)cc1	103% (inactive)
Nc1nc(Nc2ccc(S(N)(=O)=O)cc2)nn1C(=O)c1c(F)cccc1F	96.6% (active)
O=C(Nc1ccccc1-c1cn2c(CN3CCNCC3)csc2n1)c1cnc2ccccc2n1	101% (inactive)
COc1ccc(-c2ccc3c(N4CCOCC4)nc(N4C[C@@H](C)O[C@@H](C)C4)nc3n2)cc1CO	113% (inactive)
CC1(C)CNc2cc(NC(=O)c3cccnc3NCc3ccncc3)ccc21	114% (inactive)
COc1cc2nccc(Oc3ccc(NC(=O)Nc4cc(C)on4)c(Cl)c3)c2cc1OC	109% (inactive)
N#Cc1c(NC(=O)c2cccc3ccccc23)sc2c1CCCC2	129% (inactive)
COc1ccc(-c2ccc3c(N4CCOC[C@@H]4C)nc(N4CCOC[C@@H]4C)nc3n2)cc1CO	122% (inactive)
Cc1cnc(NC(=O)Nc2cc(Br)c(C)cc2OC[C@@H]2CNCCO2)cn1	84.2% (active)
COC(=O)c1ccc2c(C(=Nc3ccc(N(C)C(=O)CN4CCN(C)CC4)cc3)c3ccccc3)c(O)[nH]c2c1	107% (inactive)
Cc1ccc(F)c(NC(=O)Nc2ccc(-c3cccc4[nH]nc(N)c34)cc2)c1	108% (inactive)

Same assay, conditions: patient-derived ovarian cancer cells, CellTiter-Glo viability, 144 h; at 0.00122 µM; OCI-C5x cells; without rucaparib; hits give low values

Compound	viability
N#CCNC(=O)c1ccc(-c2ccnc(Nc3ccc(N4CCOCC4)cc3)n2)cc1	108% (inactive)
Nc1nc(Nc2ccc(S(N)(=O)=O)cc2)nn1C(=O)c1c(F)cccc1F	96.5% (active)
O=C(Nc1ccccc1-c1cn2c(CN3CCNCC3)csc2n1)c1cnc2ccccc2n1	106% (inactive)
COc1ccc(-c2ccc3c(N4CCOCC4)nc(N4C[C@@H](C)O[C@@H](C)C4)nc3n2)cc1CO	119% (inactive)
CC1(C)CNc2cc(NC(=O)c3cccnc3NCc3ccncc3)ccc21	128% (inactive)
COc1cc2nccc(Oc3ccc(NC(=O)Nc4cc(C)on4)c(Cl)c3)c2cc1OC	100% (active)
N#Cc1c(NC(=O)c2cccc3ccccc23)sc2c1CCCC2	120% (inactive)
COc1ccc(-c2ccc3c(N4CCOC[C@@H]4C)nc(N4CCOC[C@@H]4C)nc3n2)cc1CO	105% (inactive)
Cc1cnc(NC(=O)Nc2cc(Br)c(C)cc2OC[C@@H]2CNCCO2)cn1	88.9% (active)
COC(=O)c1ccc2c(C(=Nc3ccc(N(C)C(=O)CN4CCN(C)CC4)cc3)c3ccccc3)c(O)[nH]c2c1	128% (inactive)
Cc1ccc(F)c(NC(=O)Nc2ccc(-c3cccc4[nH]nc(N)c34)cc2)c1	112% (inactive)
